# In paper PMC8222333, “AsCas12a ultra nuclease facilitates the rapid generation of therapeutic cell medicines”:
# Assays:
# Test in all cases: Spec-seq (native PAGE EMSA with sequencing of bound and unbound); 25 mM Tris-HCl pH 7.4, 150 mM KCl, 5 mM MgCl2, 10% glycerol, 1 mM DTT, 40 ng/uL salmon sperm DNA; 400 nM Cas12a, 480 nM crRNA, 50 nM library, 37 C 1 h; native PAGE at room temperature; high values mean tight binding
# Conditions in all cases: protein: recombinant
# dAsCas12a S542R = dAsCas12a S542R (Acidaminococcus sp., UniProt U2UMQ6 1-1307, S542R;D908A;E993A;D1235A)
# d-enCas12a = d-enCas12a (Acidaminococcus sp., UniProt U2UMQ6 1-1307, E174R;S542R;K548R;D908A;E993A;D1235A)
# d-enCas12a-Ultra = d-enCas12a-Ultra (Acidaminococcus sp., UniProt U2UMQ6 1-1307, E174R;S542R;K548R;M537R;F870L;D908A;E993A;D1235A)
# 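Note: relative affinity from the bound to unbound sequence frequency ratio in Spec-seq.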
Binder,binding signal (dAsCas12a S542R) [lnKA],binding signal (d-enCas12a) [lnKA],binding signal (d-enCas12a-Ultra) [lnKA]
GCCT (dsDNA) DNA 1: GCTATCTAGTGCTCAGTACGCACTGGCCTAGGAAACTTCTGGCAGGACCAGGTCATGAGATCGGAAGAGCACACGTCTGAACTCCAGTCA DNA 2: TGACTGGAGTTCAGACGTGTGCTCTTCCGATCTCATGACCTGGTCCTGCCAGAAGTTTCCTAGGCCAGTGCGTACTGAGCACTAGATAGC RNA: AAUUUCUACUCUUGUAGAUAGGAAACUUCUGGCAGGACC,-7.86,-5.97,-2.67
GGAA (dsDNA) DNA 1: GCTATCTAGTGCTCAGTACGCACTGGGAAAGGAAACTTCTGGCAGGACCAGGTCATGAGATCGGAAGAGCACACGTCTGAACTCCAGTCA DNA 2: TGACTGGAGTTCAGACGTGTGCTCTTCCGATCTCATGACCTGGTCCTGCCAGAAGTTTCCTTTCCCAGTGCGTACTGAGCACTAGATAGC RNA: AAUUUCUACUCUUGUAGAUAGGAAACUUCUGGCAGGACC,-8.88,-5.71,-3.48
GGAT (dsDNA) DNA 1: GCTATCTAGTGCTCAGTACGCACTGGGATAGGAAACTTCTGGCAGGACCAGGTCATGAGATCGGAAGAGCACACGTCTGAACTCCAGTCA DNA 2: TGACTGGAGTTCAGACGTGTGCTCTTCCGATCTCATGACCTGGTCCTGCCAGAAGTTTCCTATCCCAGTGCGTACTGAGCACTAGATAGC RNA: AAUUUCUACUCUUGUAGAUAGGAAACUUCUGGCAGGACC,-8.54,-5.99,-3.45
GGTG (dsDNA) DNA 1: GCTATCTAGTGCTCAGTACGCACTGGGTGAGGAAACTTCTGGCAGGACCAGGTCATGAGATCGGAAGAGCACACGTCTGAACTCCAGTCA DNA 2: TGACTGGAGTTCAGACGTGTGCTCTTCCGATCTCATGACCTGGTCCTGCCAGAAGTTTCCTCACCCAGTGCGTACTGAGCACTAGATAGC RNA: AAUUUCUACUCUUGUAGAUAGGAAACUUCUGGCAGGACC,-8.15,-4.86,-1.95
GTAG (dsDNA) DNA 1: GCTATCTAGTGCTCAGTACGCACTGGTAGAGGAAACTTCTGGCAGGACCAGGTCATGAGATCGGAAGAGCACACGTCTGAACTCCAGTCA DNA 2: TGACTGGAGTTCAGACGTGTGCTCTTCCGATCTCATGACCTGGTCCTGCCAGAAGTTTCCTCTACCAGTGCGTACTGAGCACTAGATAGC RNA: AAUUUCUACUCUUGUAGAUAGGAAACUUCUGGCAGGACC,-8.28,-5.83,-3.32
GGCA (dsDNA) DNA 1: GCTATCTAGTGCTCAGTACGCACTGGGCAAGGAAACTTCTGGCAGGACCAGGTCATGAGATCGGAAGAGCACACGTCTGAACTCCAGTCA DNA 2: TGACTGGAGTTCAGACGTGTGCTCTTCCGATCTCATGACCTGGTCCTGCCAGAAGTTTCCTTGCCCAGTGCGTACTGAGCACTAGATAGC RNA: AAUUUCUACUCUUGUAGAUAGGAAACUUCUGGCAGGACC,-8.26,-4.74,-1.64
GGAC (dsDNA) DNA 1: GCTATCTAGTGCTCAGTACGCACTGGGACAGGAAACTTCTGGCAGGACCAGGTCATGAGATCGGAAGAGCACACGTCTGAACTCCAGTCA DNA 2: TGACTGGAGTTCAGACGTGTGCTCTTCCGATCTCATGACCTGGTCCTGCCAGAAGTTTCCTGTCCCAGTGCGTACTGAGCACTAGATAGC RNA: AAUUUCUACUCUUGUAGAUAGGAAACUUCUGGCAGGACC,-8.47,-5.75,-3.35
TAAC (dsDNA) DNA 1: GCTATCTAGTGCTCAGTACGCACTGTAACAGGAAACTTCTGGCAGGACCAGGTCATGAGATCGGAAGAGCACACGTCTGAACTCCAGTCA DNA 2: TGACTGGAGTTCAGACGTGTGCTCTTCCGATCTCATGACCTGGTCCTGCCAGAAGTTTCCTGTTACAGTGCGTACTGAGCACTAGATAGC RNA: AAUUUCUACUCUUGUAGAUAGGAAACUUCUGGCAGGACC,-8.34,-4.66,-2.03
GGCT (dsDNA) DNA 1: GCTATCTAGTGCTCAGTACGCACTGGGCTAGGAAACTTCTGGCAGGACCAGGTCATGAGATCGGAAGAGCACACGTCTGAACTCCAGTCA DNA 2: TGACTGGAGTTCAGACGTGTGCTCTTCCGATCTCATGACCTGGTCCTGCCAGAAGTTTCCTAGCCCAGTGCGTACTGAGCACTAGATAGC RNA: AAUUUCUACUCUUGUAGAUAGGAAACUUCUGGCAGGACC,-8.78,-5.68,-2.87
GGAG (dsDNA) DNA 1: GCTATCTAGTGCTCAGTACGCACTGGGAGAGGAAACTTCTGGCAGGACCAGGTCATGAGATCGGAAGAGCACACGTCTGAACTCCAGTCA DNA 2: TGACTGGAGTTCAGACGTGTGCTCTTCCGATCTCATGACCTGGTCCTGCCAGAAGTTTCCTCTCCCAGTGCGTACTGAGCACTAGATAGC RNA: AAUUUCUACUCUUGUAGAUAGGAAACUUCUGGCAGGACC,-8.39,-5.85,-3.43
GTGG (dsDNA) DNA 1: GCTATCTAGTGCTCAGTACGCACTGGTGGAGGAAACTTCTGGCAGGACCAGGTCATGAGATCGGAAGAGCACACGTCTGAACTCCAGTCA DNA 2: TGACTGGAGTTCAGACGTGTGCTCTTCCGATCTCATGACCTGGTCCTGCCAGAAGTTTCCTCCACCAGTGCGTACTGAGCACTAGATAGC RNA: AAUUUCUACUCUUGUAGAUAGGAAACUUCUGGCAGGACC,-8.13,-5.91,-3.47
GTCG (dsDNA) DNA 1: GCTATCTAGTGCTCAGTACGCACTGGTCGAGGAAACTTCTGGCAGGACCAGGTCATGAGATCGGAAGAGCACACGTCTGAACTCCAGTCA DNA 2: TGACTGGAGTTCAGACGTGTGCTCTTCCGATCTCATGACCTGGTCCTGCCAGAAGTTTCCTCGACCAGTGCGTACTGAGCACTAGATAGC RNA: AAUUUCUACUCUUGUAGAUAGGAAACUUCUGGCAGGACC,-6.96,-4.39,-1.21
GGCC (dsDNA) DNA 1: GCTATCTAGTGCTCAGTACGCACTGGGCCAGGAAACTTCTGGCAGGACCAGGTCATGAGATCGGAAGAGCACACGTCTGAACTCCAGTCA DNA 2: TGACTGGAGTTCAGACGTGTGCTCTTCCGATCTCATGACCTGGTCCTGCCAGAAGTTTCCTGGCCCAGTGCGTACTGAGCACTAGATAGC RNA: AAUUUCUACUCUUGUAGAUAGGAAACUUCUGGCAGGACC,-8.47,-3.7,-0.996
GGGC (dsDNA) DNA 1: GCTATCTAGTGCTCAGTACGCACTGGGGCAGGAAACTTCTGGCAGGACCAGGTCATGAGATCGGAAGAGCACACGTCTGAACTCCAGTCA DNA 2: TGACTGGAGTTCAGACGTGTGCTCTTCCGATCTCATGACCTGGTCCTGCCAGAAGTTTCCTGCCCCAGTGCGTACTGAGCACTAGATAGC RNA: AAUUUCUACUCUUGUAGAUAGGAAACUUCUGGCAGGACC,-8.77,-5.93,-3.41
GCGT (dsDNA) DNA 1: GCTATCTAGTGCTCAGTACGCACTGGCGTAGGAAACTTCTGGCAGGACCAGGTCATGAGATCGGAAGAGCACACGTCTGAACTCCAGTCA DNA 2: TGACTGGAGTTCAGACGTGTGCTCTTCCGATCTCATGACCTGGTCCTGCCAGAAGTTTCCTACGCCAGTGCGTACTGAGCACTAGATAGC RNA: AAUUUCUACUCUUGUAGAUAGGAAACUUCUGGCAGGACC,-8.52,-5.91,-3.51
GTCC (dsDNA) DNA 1: GCTATCTAGTGCTCAGTACGCACTGGTCCAGGAAACTTCTGGCAGGACCAGGTCATGAGATCGGAAGAGCACACGTCTGAACTCCAGTCA DNA 2: TGACTGGAGTTCAGACGTGTGCTCTTCCGATCTCATGACCTGGTCCTGCCAGAAGTTTCCTGGACCAGTGCGTACTGAGCACTAGATAGC RNA: AAUUUCUACUCUUGUAGAUAGGAAACUUCUGGCAGGACC,-5.08,-1.42,-0.355
GGGT (dsDNA) DNA 1: GCTATCTAGTGCTCAGTACGCACTGGGGTAGGAAACTTCTGGCAGGACCAGGTCATGAGATCGGAAGAGCACACGTCTGAACTCCAGTCA DNA 2: TGACTGGAGTTCAGACGTGTGCTCTTCCGATCTCATGACCTGGTCCTGCCAGAAGTTTCCTACCCCAGTGCGTACTGAGCACTAGATAGC RNA: AAUUUCUACUCUUGUAGAUAGGAAACUUCUGGCAGGACC,-8.85,-5.77,-3.46
